Source: PubChem BioAssay (National Center for Advancing Translational Sciences (NCATS))
This is a sample that favours compounds with a hit; in the whole collection about 18% have one here.
TDP1 cell CPT – qHTS for Inhibitors of human tyrosyl-DNA phosphodiesterase 1 (TDP1): qHTS in cells in presence of CPT; chicken DT40 Tdp1-/-;hTDP1 cells + 20 nM CPT, ATP luminescence, 48 h; Potency, µM (series often up to 46.2 µM), hits mostly inhibitors; hit rate 12% among 420,000; AID 686979, 2013; also: nearly all actives have a fitted effect of over 55% in size
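Chicken DT40 Tdp1-/- cells stably complemented with human TDP1 were seeded at 400 cells/well in medium containing 20 nM camptothecin, exposed to pin-transferred compounds, and grown at 37 °C for at least 48 hr. Viability was read as ATP luminescence.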
TDP1 inh – qHTS Assay for Inhibitors of Tyrosyl-DNA Phosphodiesterase (TDP1); recombinant TDP1, AlphaScreen DNA substrate cleavage; Tyrosyl-DNA phosphodiesterase 1 (Homo sapiens), Q9NUW8; AID 485290, 2010; hit rate 0.28% among 350,000; Potency, µM (series often up to 130 µM), hits mostly inhibitors; also: nearly all actives have a fitted effect of over 40% in size
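Tdp1 1 nM final; 15 min RT w/ cpd; substrate 15 nM, 5 min; beads 10 ug/ml, 10 min; AlphaScreen read. Neg ctrl: no enzyme.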
GCN5L2 inh – qHTS Assay for Inhibitors of GCN5L2 | Histone acetyltransferase KAT2A (Homo sapiens), Q92830 | GCN5L2 HAT assay, ThioGlo1 CoA-SH fluorescence | Potency, µM (top dose mostly 58.9 µM), usual class: inhibitors | hit rate 0.21% among 390,000 | AID 504327, 2011
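Preincubate 20nM GCN5L2 with compound 15 min, RT → add 50uM ThioGlo1 + 75uM H3(1-25) + 70uM acetyl-CoA → read fluorescence 0 and 20 min. Primary qHTS; fluorescent artifacts likely.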
DT40 TDP1 no CPT – qHTS for Inhibitors of human tyrosyl-DNA phosphodiesterase 1 (TDP1): qHTS in cells in absence of CPT; DT40 Tdp1-/- hTDP1 cells, no CPT, ATP luminescence, 48 h; Potency, µM (highest dose often 46.2 µM), most hits filed as inhibitors; hit rate 15% among 420,000; AID 686978, 2013; also: nearly all actives have a fitted effect of over 55% in size
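A cellular qHTS used chicken DT40 cells lacking endogenous Tdp1 but carrying stably transfected human TDP1. Compounds were applied without camptothecin, and cell growth kinetics were judged by ATP-dependent luminescence after ≥48 hr.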
PLK1 PBD block – qHTS for Inhibitors of PLK1-PDB (polo-like kinase 1 - polo-box domain): Primary Screen | Serine/threonine-protein kinase PLK1 (Homo sapiens), P53350 | Plk1 PBD binding of FITC phosphopeptide, fluorescence polarization | Potency, µM, actives largely listed as inhibitors | hit rate 2.8% among 360,000; also: series mostly up to about 57 µM; nearly all actives have a fitted effect of over 65% in size
Target sequence (P53350 whole entry, looked up, the tested form may be a part): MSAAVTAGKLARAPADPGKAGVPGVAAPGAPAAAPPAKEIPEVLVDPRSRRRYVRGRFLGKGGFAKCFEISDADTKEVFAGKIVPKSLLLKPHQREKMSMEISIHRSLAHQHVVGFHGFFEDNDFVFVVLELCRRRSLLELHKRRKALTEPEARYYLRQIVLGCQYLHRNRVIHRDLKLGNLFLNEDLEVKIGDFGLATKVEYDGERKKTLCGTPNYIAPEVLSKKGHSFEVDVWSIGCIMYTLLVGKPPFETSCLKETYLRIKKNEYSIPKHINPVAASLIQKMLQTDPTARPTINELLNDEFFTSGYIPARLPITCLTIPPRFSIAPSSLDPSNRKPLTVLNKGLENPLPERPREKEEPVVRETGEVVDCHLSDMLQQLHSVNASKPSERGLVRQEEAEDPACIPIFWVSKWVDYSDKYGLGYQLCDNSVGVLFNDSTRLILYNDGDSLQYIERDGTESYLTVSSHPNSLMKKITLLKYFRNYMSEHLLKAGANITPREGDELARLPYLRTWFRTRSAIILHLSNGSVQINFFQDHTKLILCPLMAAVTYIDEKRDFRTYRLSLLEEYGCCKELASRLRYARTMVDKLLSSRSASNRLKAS
VDR inh – Inhibitors of the vitamin D receptor (VDR): qHTS. hit rate 0.93% among 400,000. VDR-SRC2-3 peptide fluorescence polarization, 2 h. Potency, µM, usual class: inhibitors. Vitamin D3 receptor (Homo sapiens), P11473
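FP read-out; VDR + SRC2-3 coactivator peptide; 23 nl compound by pintool; 2 h RT incubation; reagents held at 4 deg C, protected from light.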
Hits are given with their value; – = inactive; ? = inconclusive; · = no result shown; [ ] = remark or other dose. Calls follow the shape of the dose curve; as a rule, active = well fitted curve in the direction sought with a large enough effect; inconclusive = small, poorly fitted or top-dose-only effect, or another doubt; inactive = no such curve, though single readings can be large; an effect the other way counts as inactive or inconclusive.

SMILES | TDP1 cell CPT | TDP1 inh | GCN5L2 inh | DT40 TDP1 no CPT | PLK1 PBD block | VDR inh
CN(CC(=O)Nc1cccc(F)c1)CC(=O)NC(c1ccccc1)c1ccccc1 | 23.1µM | – | – | ? | – | –
CCN1CCN(C(=O)C2CCCN(S(=O)(=O)c3cc(Cl)ccc3Cl)C2)CC1 (centres undefined) | – | – | – | – | – | –
Cc1ccc(NCc2nnc(SCC(N)=O)n2CC2CCCO2)c(C)c1 (centres undefined) | – | – | – | – | 30µM | –
O=C1CNC(=O)N1Cc1ccc(Br)cc1 | – | – | ? | – | – | –
CC(=O)Nc1ccc(S(=O)(=O)NCC(=O)OCC(=O)NCCc2ccccc2)cc1 | – | · | · | – | – | ·
Cc1ccc2[nH]c(CSc3nnc(COc4ccccc4C)n3C)cc(=O)c2c1 | 18.4µM | – | – | 14.6µM | · | –
CN(C)CC(C)(O)c1ccc2c(c1)CN(Cc1cn(C)c3ccccc13)CCO2 (centres undefined) | –[9.04 µM] | · | · | 20.6µM | · | ·
COc1ccc(N(CC(=O)N2CCc3ccccc3C2)S(=O)(=O)c2ccccc2)cc1 | 18µM | – | – | 18µM | – | –
CCN(C(=O)c1cc2c(s1)-c1ccccc1OC2)c1cc(Cl)ccc1OC | 21µM | – | – | 10µM | · | –
COc1cc(/C=C/CNC[C@H]2O[C@@H](n3cnc4c(N)ncnc43)[C@H](O)[C@@H]2O)ccc1O | – | · | · | 13µM | – | ·
CC(=O)c1ccc(F)c(-c2cc(C)cc3c2OC(CNC(=O)C(C)n2nc(C)cc2C)C3)c1 (centres undefined) | –[9.04 µM] | · | · | – | · | ·
CC1(C(=O)NCc2ccccc2Br)CCN1Cc1ccc2ccccc2c1 (centres undefined) | 20.6µM | · | · | ? | – | ·
CCCCn1[nH]c(-c2ccccc2)cc1=O | ? | – | – | 18µM | – | –
C=CCc1cccc(/C=N/NC(=O)CCC(=O)Nc2ccc(F)cc2)c1O | 9.2µM | – | – | 8.2µM | – | –
Cn1c(=O)n(C)c2cc(NS(=O)(=O)c3ccc(C(C)(C)C)cc3)ccc21 | 18.4µM | · | – | 18.4µM | – | –
O=C(NC(=S)Nc1ccccc1N1CCCC1)c1ccc(F)cc1 | ? | – | – | ? | ? | –
C/C(=N/NC(=O)CNC(=O)c1cccnc1)c1ccc(Cl)c(Cl)c1 | – | · | – | – | – | –
CCCCCOc1ccc(CN2CCOCC2)cc1Cl | – | – | – | – | – | –
CN(C)CCN[C@H]1CCC2C3CC=C4C[C@@H](O)CC[C@]4(C)C3CC[C@@]21C (some centres undefined) | 5.8µM | – | – | 3.3µM | – | –
CN(CC(=O)Nc1ccc(Cl)c(C(F)(F)F)c1)C(=O)c1ccc(N2CCOCC2)c([N+](=O)[O-])c1 | 23µM | · | – | 26µM | – | –
Cc1ccc(NC(=O)CSc2nn(-c3ccc(Cl)cc3)c(=S)s2)cc1S(=O)(=O)N(C)C | 9.2µM | – | – | ? | – | –
Cc1cc2c(cc1C)C(=O)C(Br)=C(N)C2=O | 26µM | · | · | 16µM | – | –
CCN(CC)S(=O)(=O)c1ccc(C(=O)NC(=S)N2CCCCC2C)cc1 (centres undefined) | ? | · | · | 16µM | ? | ·
CC(=O)Nc1cc(-c2ccc(C(=O)N3CCOCC3)cc2)cn2c(-c3ccc(S(C)(=O)=O)cc3)cnc12 | 16.4µM | · | · | 13µM | – | ·
O=[N+]([O-])c1ccc(-c2nc(Nc3cccc(O)c3)c3ccccc3n2)cc1 | 16µM | · | – | 4.1µM | – | –
SMILES | TDP1 cell CPT | TDP1 inh | GCN5L2 inh | DT40 TDP1 no CPT | PLK1 PBD block | VDR inh
O=C(NC(Cc1ccccc1)C(=O)O)OCc1ccccc1 (centres undefined) | – | – | – | – | – | –
O=C(Nc1c(Cl)cccc1Cl)c1cc(-c2cccc(O)c2)on1 | ? | – | – | ? | · | –
Cc1cc(N2CCC(C)CC2)nc(SCC(=O)c2ccccc2)n1 | ? | – | – | – | – | –
COC(=O)c1ccc(CNC(=O)c2cc(COc3cncc(Cl)c3)on2)cc1 | ? | – | – | ? | – | –
CCCn1c(SCC(=O)NC(=O)NCc2ccco2)n[nH]c1=O | · | 44.7µM | ? | · | · | ·
CCc1ccccc1N1C(=O)N(CC(=O)c2ccc(OC)cc2)c2ccccc2S1(=O)=O | – | – | – | – | · | –
COc1cccc(C(=O)Oc2c(CN3CCOCC3)cc(Cl)c3cccnc23)c1 | 0.73µM | – | – | 0.82µM | – | –
CN(c1ccc(OCCOc2ccccc2Cl)cc1)S(=O)(=O)c1ccccc1 | ? | – | – | 2.9µM | – | –
COc1ccc(/C=c2\s/c(=C/C(=O)c3ccc(C)cc3)[nH]c2=O)cc1OC | ? | – | – | 18µM | – | –
CCOc1cccc(C(=O)NNC(=O)C2C3C=CC(C3)C2C(=O)O)c1 (centres undefined) | – | – | – | – | – | –
Cc1cccn2c(=O)c3cc(S(=O)(=O)c4ccccc4)c(=N)n(Cc4cccnc4)c3nc12 | – | · | – | 23.1µM | – | –
COc1ccc(S(=O)(=O)N(C)C[C@H]2Oc3c(NC(=O)CCC(F)(F)F)cccc3C(=O)N([C@H](C)CO)C[C@@H]2C)cc1 | – | – | – | – | – | –
CCn1c(SCC(=O)NNC(=O)c2ccc(C)cc2)nnc1-c1ccncc1 | – | · | · | 21µM | – | –
CNc1ccnc(-c2cccc(NS(C)(=O)=O)c2)n1 | – | · | – | – | · | –
c1ccc(CSc2ncnc3sccc23)cc1 | – | · | – | – | – | –
Cc1ccnc(NS(=O)(=O)c2ccc(NC(=O)C(C)(C)Oc3ccc(Cl)cc3)cc2)n1 | – | – | – | – | · | –
CC1CCCN(CCOCCOc2ccc(Cl)cc2Br)C1 (centres undefined) | ? | – | – | 18µM | – | –
Cc1ccc(C2c3[nH]c4ccccc4c3CCN2C(=O)CCc2ccccc2)cc1 (centres undefined) | ? | – | – | 21µM | · | –
CN1CCN(C(=O)c2cccc(-c3cccc4nccn34)c2)CC1 | – | · | · | – | – | ·
CCCCN(CC)CCNC(=O)c1cc2c(=O)[nH]c3ccc(C)cc3c2s1 | ? | · | – | ? | – | –
CNc1cncc(-c2cnn(CC(C)C)c2)n1 | – | · | · | – | – | ·
O=C(CN1C(=O)COc2ccc(S(=O)(=O)N3CCCC3)cc21)Nc1cccc(F)c1 | ? | – | – | ? | – | –
Cc1cc2oc(=O)c(CC(=O)O)c(C)c2c2occ(C(C)(C)C)c12 | – | · | – | – | 30µM | –
O=C(CSC1=Nc2ccccc2C2=NC(Cc3ccccc3)C(=O)N12)Nc1ccccc1 (centres undefined) | ? | – | – | ? | · | –
